# From PubChem BioAssay
# Sampled rows, rich in hits. Any-hit rate of the full collection: about 5.6%.
# ALR inh: inhibitors of human sulfhydryl oxidase ALR | P55789 | purified ALR, DTT oxidation, H2O2 HRP-luminol luminescence | inhibition, % (no concentration beside the values) | actives 3.8% (n = 290,000) | AID 485317;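 active = mean replicate inhibition above about 79%, with every replicate also reaching it, limit read from the data; inconclusive = only one of the two criteria met; inactive = mean below limit and not every replicate reaching it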
# Target sequence (P55789 whole entry, looked up): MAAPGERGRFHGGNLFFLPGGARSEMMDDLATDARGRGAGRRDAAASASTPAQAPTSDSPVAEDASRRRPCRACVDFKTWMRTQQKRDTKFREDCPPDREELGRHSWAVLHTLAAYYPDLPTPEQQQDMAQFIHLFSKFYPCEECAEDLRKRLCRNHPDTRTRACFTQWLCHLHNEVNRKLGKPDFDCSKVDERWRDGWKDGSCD
# H9c2 protect: protects H9c2 cardiomyocytes from peroxide injury; actives 0.63% (n = 360,000); protection from H2O2 cell death, % at 20 µM; H2O2 injury protection, ATPLite, 2 h;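 active = compounds giving at least 50% protection of heart cells from peroxide-induced death in the single-dose screen, raw or plate-pattern-corrected value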;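 note: 0% = DMSO wells with peroxide and 100% = DMSO wells without peroxide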
# PfG6PD inh: PfG6PD (Plasmodium falciparum) enzyme inhibition; actives 0.78% (n = 350,000); inhibition, % at 20 µM; PfGluPho enzyme, NADPH resazurin-diaphorase fluorescence;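 active = inhibition reaching at least a set limit at 20 µM in the primary screen, cut at about 59% in these data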;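 note: 0% = DMSO wells with substrate and 100% = DMSO wells lacking glucose-6-phosphate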
# PfM18AAP inh: blocks P. falciparum M18 aspartyl aminopeptidase. recombinant PfM18AAP, H-Glu-NHMec fluorogenic cleavage. inhibition, % at 7.35 µM. actives 1.2% (n = 290,000);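 active = inhibition above the campaign mean inhibition over all tested compounds plus 3 SD, cut at about 28% in these data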;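 note: 0% = plate median of test compound wells and 100% = 2 mM ZnCl2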
# PHOSPHO1 inh: inhibitors of human PHOSPHO1 phosphatase; Q8TCT1; recombinant PHOSPHO1, absorbance phosphatase assay; inhibition, % at 13.3 µM; actives 1.1% (n = 290,000); in the data active = inhibition above about 60%
# Target sequence (Q8TCT1 whole entry, looked up): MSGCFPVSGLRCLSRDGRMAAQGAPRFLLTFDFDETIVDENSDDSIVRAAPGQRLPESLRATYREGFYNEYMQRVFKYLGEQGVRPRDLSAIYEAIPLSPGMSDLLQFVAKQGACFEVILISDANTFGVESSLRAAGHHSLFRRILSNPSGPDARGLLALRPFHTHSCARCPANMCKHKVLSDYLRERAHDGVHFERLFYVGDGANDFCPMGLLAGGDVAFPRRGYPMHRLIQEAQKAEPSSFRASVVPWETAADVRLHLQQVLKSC
# Numbers without * were called inactive; ? = inconclusive; · = no result shown.
SMILES,ALR inh,H9c2 protect,PfG6PD inh,PfM18AAP inh,PHOSPHO1 inh
Nc1ccc(CCc2nc3ccccc3o2)cc1,91.5*,-8.0,-3.6,3.7,27.6
Cc1ccccc1N1C(=O)c2cc(S(N)(=O)=O)c(Cl)cc2NC1C (configuration not stated),6.7,0.2,16.9,·,·
O=C1OC(Nc2ccc(F)c([N+](=O)[O-])c2)c2ccccc21 (configuration not stated),·,7.4,7.5,-1.0,27.4
COc1cc(-c2cc(C(=O)Nc3ccccc3N3CCOCC3)c3ccccc3n2)cc(OC)c1OC,-29.3,88.8*,-2.6,7.7,28.3
CCC1CCCCN1S(=O)(=O)c1ccc(NC(=O)c2ccncc2)cc1 (configuration not stated),-18.3,-18.1,3.0,2.2,13.7
COc1ccc(-c2nc(CN3CCC(C(=O)NCC4CCCO4)CC3)c(C)o2)cc1OC (configuration not stated),-9.9,-2.7,6.9,2.1,59.8
O=C(NCc1nnnn1-c1ccc(F)cc1)c1ccc(S(=O)(=O)N2CCOCC2)cc1,·,0.4,-8.6,·,·
CC(Oc1ccccc1F)c1nnc(SCC(=O)N(c2ccccc2)C2CCS(=O)(=O)C2)o1 (configuration not stated),-10.2,-4.3,2.5,·,·
COc1cc(/C=N/NC(=O)Cc2ccc(Br)cc2)cc(OC)c1O,22.8,-3.1,-1.4,5.2,7.6
CCC(C)C(=O)Nc1nc(C)c(-c2csc(Nc3cc(Cl)ccc3OC)n2)s1 (configuration not stated),-22.2,-16.4,18.3,-2.6,91.4*
COc1ccc(OCCNC(=O)C2(C)CCN2Cc2ccc3ccccc3c2)cc1 (configuration not stated),·,3.8,·,·,·
O=C1CS/C(=N\C(=O)N2c3ccccc3Sc3ccccc32)N1,98.9*,-3.6,-7.2,2.2,45.2
O=C(Nc1ccc(Br)cc1)c1ccc2c(c1)OCO2,-0.9,-11.8,5.4,5.9,44.0
N#Cc1ccsc1NC(=O)CSc1ncn[nH]1,-3.3,6.0,-18.0,26.8,14.4
CN(C1=NS(=O)(=O)N=C(N(C)c2ccccc2)O1)c1ccccc1,·,9.4,-2.8,·,·
CSc1ncc(-c2ccc(Cl)cc2)[nH]1,97.9*,-4.6,2.4,-2.1,-26.3
COc1ccc(N(CC(=O)Nc2cc(Cl)ccc2C)S(=O)(=O)c2c(C)n[nH]c2C)cc1,0.2,-0.2,-5.0,-12.4,6.8
Cc1ccc(CN2CCNC(=O)C2CC(=O)N(C)C2CCOCC2)cc1 (configuration not stated),-13.6,-4.4,2.2,-4.9,19.0
CCOC(=O)COc1ccc(S(=O)(=O)NCC2CCCO2)cc1 (configuration not stated),-4.9,11.0,-0.5,9.1,196.9*
COc1cc(C2CC(=O)c3c(O)cc(O)cc3O2)ccc1O (configuration not stated),?,-3.8,-19.4,7.7,39.7
O=C(CCCC1=NS(=O)(=O)c2ccccc2N1)N1CCN(c2ccccc2)CC1,52.8,1.7,-13.6,5.2,23.8
COc1ccccc1CNc1nc2cc(-c3ccccc3C)sc2c(=O)n1C,·,-9.3,·,·,·
Cc1nc(SCC(=O)NCc2ccco2)c2c3c(sc2n1)CCCC3,96.8*,-6.2,-11.3,-15.7,-1.3
CC(C)N(Cc1ccccc1)C(=O)COC(=O)c1cnc(Cl)c(Cl)c1,-1.2,-0.7,10.2,·,·
Cc1cccc(OCc2nnc(SC(C)C(=O)O)n2-c2ccccc2)c1 (configuration not stated),-0.2,0.9,-37.2,-3.2,-24.0
SMILES,ALR inh,H9c2 protect,PfG6PD inh,PfM18AAP inh,PHOSPHO1 inh
Cc1cc(Cl)ccc1OC(C)C(=O)OCC(=O)c1ccc[nH]1 (configuration not stated),1.4,-5.3,14.9,·,·
CC1Sc2ccc(S(=O)(=O)N3CCC(C(=O)NCc4ccccc4)CC3)cc2NC1=O (configuration not stated),-1.8,-0.5,-0.8,-0.6,38.5
CN(CC(=O)Nc1ccc(N2CCOCC2)cc1)C(=O)CC(c1ccccc1)c1ccccc1,·,-3.7,-5.3,-6.0,-7.7
Cc1cc(C)c(C)c(S(=O)(=O)NCC(=O)NCC2CCCCC2)c1C,2.3,-6.9,-0.4,-3.1,12.0
O=C(Nc1ccccc1O)N1c2ccccc2Sc2ccccc21,83.8*,-6.0,-16.4,2.4,29.0
COC(=O)CN=Cc1c(C)[nH]n(-c2ccccc2)c1=O,1.6,3.9,-5.0,-16.5,19.5
CCc1nn(CC(=O)N2CCCCCC2)c(=O)c2cc3ccccc3n12,-5.9,3.0,-6.4,-5.3,12.0
O=C(c1cccs1)N1CCN(c2ccc(Cl)cc2)CC1,96.4*,7.3,-13.5,-3.5,·
Cc1cc(=O)[nH]c(SCC(=O)Nc2ccc(F)cc2)c1C#N,91.3*,-9.0,-30.9,3.6,-24.8
O=C(CCc1nc2ccccc2c(=O)[nH]1)N1CCN(c2ccccc2Cl)CC1,-3.7,63.9*,-3.9,·,·
CCOC(=O)Cc1cc(=O)n2[nH]c(C)c(-c3ccc(Cl)cc3)c2n1,99.4*,22.0,-14.2,-1.1,10.5
O=C(O)C1C(c2ccccc2)C(C(=O)Oc2ccc(O)cc2)C1c1ccccc1 (configuration not stated),94.4*,-0.2,-33.9,-26.1,10.5
Nc1nc(SCC(=O)Nc2ncc(C(F)(F)F)cc2Cl)n[nH]1,10.5,1.8,-6.8,28.3*,-13.2
CN(C)S(=O)(=O)N1CCC(Oc2cccc(C(=O)N3CCSCC3)c2)CC1,-0.7,-0.8,-4.8,-1.7,-9.0
COc1ccccc1NC(=O)Cc1nnc(SCC(=O)c2ccc(F)cc2)n1C,1.3,2.5,13.7,-8.3,43.5
Cc1ccc(C)c(NC(=O)COC(=O)c2cc(=O)c3ccccc3o2)c1,·,3.5,-11.9,·,·
COc1ccc(Cc2nnc(NC(=O)C3CCN(C(=O)c4ccco4)CC3)s2)cc1,-1.0,-1.8,15.0,-7.3,26.9
Cn1cnnc1SCC(=O)c1cccc([N+](=O)[O-])c1,83.0*,4.3,-12.2,2.1,3.4
CC(C(=O)NCC1CCCCC1)N(C)CC(=O)Nc1ccc(N2CCOCC2)cc1 (configuration not stated),91.7*,-0.9,-0.3,-5.7,4.4
Cc1c(N=C2NN=C(c3ccc(Cl)cc3)CS2)c(=O)n(-c2ccccc2)n1C,97.4*,4.4,24.3,5.2,30.3
Cc1cc(=O)[nH]c(Nc2ccc(N(C)C)cc2)n1,98.7*,4.4,18.1,-18.8,18.9
C=CCn1c(-c2ccc(S(=O)(=O)N3CCOCC3)cc2)csc1=Nc1ccccc1,·,-21.6,-3.7,-7.3,-1.4
N/C(=N\O)c1ccc(Oc2ccccc2Cl)c([N+](=O)[O-])c1,98.1*,-2.4,-7.6,-6.1,-21.5
